Test results taken from publication PMC5540273 (PLoS ONE, 2017).

Assays:
Details in all cases: concentration: 1 μM, replicates: in singlicate; n = 1
[1] = test system: BMX
[2] = test system: BRAF
[3] = test system: T1, BRK
T1 construct: gene PTK6

[4] = test system: BRSK1
[5] = test system: BRSK2
[6] = test system: BTK
[7] = test system: BUB1
[8] = test system: CAMK1B
[9] = test system: CAMK1D
[10] = test system: CAMK1G
[11] = test system: CAMK1
[12] = test system: CAMK2A
[13] = test system: CAMK2B
[14] = test system: CAMK2D
[15] = test system: CAMK2G
[16] = test system: CAMK4
[17] = test system: CAMKK1
[18] = test system: CAMKK2
[19] = test system: CASK
[20] = test system: T2, CDC2L1
T2 construct: gene CDK11B
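Also: KINOMEscan kinase panel screen.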

Row | Structure (SMILES) | %Inh [1] [%] | %Inh [2] [%] | %Inh [3] [%] | %Inh [4] [%] | %Inh [5] [%] | %Inh [6] [%] | %Inh [7] [%] | %Inh [8] [%] | %Inh [9] [%] | %Inh [10] [%] | %Inh [11] [%] | %Inh [12] [%] | %Inh [13] [%] | %Inh [14] [%] | %Inh [15] [%] | %Inh [16] [%] | %Inh [17] [%] | %Inh [18] [%] | %Inh [19] [%] | %Inh [20] [%]
1 | CC(C)(C)c1ccc2nccc(Nc3cccc(O)c3)c2c1 [GW856795] | 0 | 41 | 51 | 0 | 11 | 43 | 24 | 68 | 13 | 0 | 0 | 0 | 0 | 0 | 0 | 0 | 2 | 0 | 0 | 0
2 | CSc1cccc2c(-c3ccncn3)c(-c3ccc(F)cc3)nn12 [GW514786] | 14 | 13 | 9 | 14 | 0 | 11 | 89 | 0 | 7 | 0 | 0 | 0 | 0 | 0 | 10 | 0 | 0 | 0 | 45 | 0
3 | COc1cccc(NC(=O)NC2CCN(c3ccnc(Nc4cc(OC)c(OC)c(OC)c4)n3)C2)c1 (centres unmarked) [GSK1379763] | 2 | 5 | 0 | 0 | 0 | 0 | 18 | 35 | 4 | 17 | 26 | 0 | 0 | 13 | 38 | 0 | 40 | 36 | 15 | 1
4 | CC(=O)N1CCN(c2ccc(Nc3nccc(-c4sc(C(C)C)nc4-c4cccc(NS(=O)(=O)c5cccc(Cl)c5)c4)n3)cn2)CC1 [GSK1660437] | 56 | 99.3 | 91.8 | 0 | 2 | 36 | 91 | 0 | 12 | 0 | 34 | 0 | 0 | 0 | 0 | 0 | 0 | 0 | 0 | 0
5 | O=C(Nc1cccc(-c2nn3ccccc3c2-c2ccnc(Nc3cccc(F)c3)n2)c1)c1c(F)ccc(F)c1Cl [GSK357952] | 63 | 36 | 69 | 5 | 0 | 42 | 29 | 21 | 12 | 0 | 12 | 0 | 0 | 0 | 0 | 13 | 0 | 0 | 4 | 0
6 | Cn1cc(-c2[nH]c3cc(NC(=O)[C@H](N)C4CCCCC4)cc4c3c2C=NNC4=O)cn1 | 13 | 39 | 14 | 31 | 61 | 94.2 | 100 | 87 | 90.4 | 0 | 49 | 68 | 15 | 76 | 73 | 0 | 60 | 56 | 6 | 2
7 | CN1CCN(CCCNc2nccc(-c3c(-c4ccc(F)cc4)nn4cc(C(F)(F)F)ccc34)n2)CC1 [GW621581] | 0 | 41 | 9 | 2 | 1 | 0 | 26 | 5 | 11 | 0 | 5 | 0 | 0 | 0 | 0 | 0 | 0 | 0 | 0 | 0
8 | CNC(=O)c1ccccc1Nc1nc(Nc2ccc(N3CCOCC3)cc2)ncc1Cl.Cl [GSK1576028] | 91.4 | 72 | 94.6 | 78 | 92.4 | 96.9 | 96.7 | 39 | 54 | 30 | 77 | 25 | 14 | 22 | 49 | 0 | 93.2 | 95 | 71 | 16
9 | O=C(O)C(F)(F)F.O=C(O)C(F)(F)F.O=c1[nH]ccc2nc(N[C@@H]3CCCNC3)nc(Nc3ccc(S(=O)(=O)N4CCOCC4)cc3)c12 [GSK2177277] | 58 | 0 | 9 | 69 | 69 | 90.7 | 90.5 | 100 | 99.1 | 74 | 88 | 100 | 99.9 | 54 | 54 | 95.6 | 94.2 | 57 | 2 | 0
10 | c1ccc(Oc2ccc(Nc3ccnc4cc(-c5ccc(CNCCN6CCOCC6)o5)ccc34)cc2)nc1 [GW567145] | 20 | 0 | 85 | 0 | 0 | 86 | 54 | 0 | 2 | 0 | 26 | 0 | 0 | 0 | 1 | 0 | 0 | 0 | 0 | 0
